Assay results reported in PubChem BioAssay (EPA / NIEHS).
The source made the active and inactive calls. Rule for the calls: active = hit-call score of the fitted dose curve at least 0.9, where 1 is the maximum; inactive = score below 0.9.

assay: APR_HepG2_P-H2AX_1hr: Apredica 1-hour HepG2 Assay for H2AX Phosphorylation (AID 2282673); settings: high-content imaging, actives raise or lower the signal
Protocol: APR_HepG2_1hr is a cell-based, multiplexed-readout assay that uses HepG2, a human liver cell line, with measurements taken at 1 hour after chemical dosing in a 384-well plate.APR_HepG2_P-H2AX_1hr is one of 10 assay component(s) measured or calculated from the APR_HepG2_1hr assay. It is designed to make measurements of dna content, a form of viability reporter, as detected with fluorescence intensity signals by HCS Fluorescent Imaging technology.Data from the assay component APR_HepG2_P-H2AX_1hr was analyzed into 1 assay endpoint. This assay endpoint, APR_HepG2_P-H2AX_1hr, was analyzed with bidirectional fitting relative to DMSO as the negative control and baseline of activity. Using a type of viability reporter, measures of protein for gain or loss-of-signal activity can be used to understand the signaling at the pathway-level as they relate to the gene . Furthermore, this assay endpoint can be referred to as a primary readout, because this assay has produced multiple assay endpoints where this one serves a signaling function. To generalize the intended target to other relatable targets, this assay endpoint is annotated to the dna binding intended target family, where the subfamily is cellular response to DNA damage stimulus.
Cells were treated with dimethyl sulfoxide (DMSO) as a solvent control at a final concentration of 0.5% v/v or with compounds in DMSO with a resulting final DMSO concentration of 0.5% v/v. Compound treatment was done at concentrations of 0.39, 0.78, 1.56, 3.12, 6.24, 12.5, 25, 50, 100, and 200 uM in duplicate on each plate. Cells were treated with compounds for 1, 24, or 72 hr. Carbonyl […] m-chloro-phenylhydrazone (CCCP) and taxol were used as positive controls for mitochondrial function and cytoskeletal stability, respectively; DMSO served as the negative control for this experiment. Cells were fixed by the direct addition of 50 uL formaldehyde in Hank's Balanced Salt Solution (HBSS) to a final concentration of 3.7%. After incubation in the fixation medium for 30 min at room temperature (293-298 K), cells were rinsed twice with HBSS and treated with cell permeabilization buffer (16 uL of 0.5% Triton X-100) for 10 min at room temperature (293-298 K) before labeling. For mitochondrial membrane potential and mitochondrial measurements, pre-fixed cells were incubated with 50 uL of MitoTracker Red CMXRos (Invitrogen) at a concentration of 250 nM for 30 min before fixation. In the remaining cases, post-fixed cells were labeled by incubation with a multiplexed mixture of primary antibodies in HBSS for 60 min at room temperature (293-298 K) to detect immunoreactivity of c-Jun (1:500), phospho-histone H3 (1:100), phospho-histone H2A.x (1:200), p53 (1:400), alpha-tubulin (1:200) and Hoechst 33342 (2 ug/mL). Cells were labeled for multiplexed imaging on two separate plates: a) Hoechst 33342, MitoTracker Red, phospho-histone H3, and alpha-tubulin, and b) Hoechst 33342, phospho-histone H2A.x, and c-Jun. A final rinse with HBSS (50 uL) was performed before analysis. The primary and secondary antibodies for the proteins were phospho-histone H3 (rabbit anti-phospho-histone H3 and FITC-donkey anti-rabbit IgG), phospho-histone H2A.x (mouse anti-phospho-histone H2A.x and FITC-donkey anti-mouse IgG), c-Jun (rabbit anti-phospho-c-Jun and Cy3-donkey anti-rabbit IgG), p53 (sheep anti-p53 and Cy5-donkey anti-sheep IgG), alpha-tubulin (mouse anti-alpha-tubulin and Cy5-donkey anti-mouse IgG). These antibodies are available as the CellCiphr HepG2 assay kit (Millipore).Digital images of each well were captured using a Cellomics ArrayScan VTI (Thermo Scientific Cellomics) (0.8 NA objective, 0.63x optical coupler, and XF-93 filter set) at 20x magnification. The images were acquired using the autofocus feature of the ArrayScan instrument, which entails the following steps. First, the camera focuses on channel 1 (Hoechst 33342), where nuclei are identified. Second, a Z offset of 1 um is used for capturing mitochondria (MitoTracker Red). […]

SMILES | outcome | AC50
Nc1nc(N)nc(NC2CC2)n1 | inactive | 
COP(=O)(OC)OC(Br)C(Cl)(Cl)Br (stereo not given) | inactive | 
CCCCOC(=O)[C@@H](C)Oc1ccc(Oc2ccc(C#N)cc2F)cc1 | inactive | 
CCCCN(CC)c1c([N+](=O)[O-])cc(C(F)(F)F)cc1[N+](=O)[O-] | inactive | 
CCOP(=S)(Oc1cnc(C(C)(C)C)nc1)OC(C)C (stereo not given) | inactive | 
CC(COc1ccc(Oc2ccccc2)cc1)Oc1ccccn1 (stereo not given) | inactive | 
COc1cccc(C(=O)NN(C(=O)c2cc(C)cc(C)c2)C(C)(C)C)c1C | inactive | 
CCOP(=O)(SC(C)CC)N1CCSC1=O (stereo not given) | inactive | 
CSC1=N[C@@](C)(c2ccccc2)C(=O)N1Nc1ccccc1 | inactive | 
O=C(O)c1cc(Oc2ccc(C(F)(F)F)cc2Cl)ccc1[N+](=O)[O-] | inactive | 
CNC(=O)ON=C(SC)C(=O)N(C)C | inactive | 
CCOP(=O)(NC(C)C)Oc1ccc(SC)c(C)c1 (stereo not given) | inactive | 
CNC(=O)ON=C(C)SC | inactive | 
CC(=NC#N)N(C)Cc1ccc(Cl)nc1 | inactive | 
COP(=O)(OC)SCn1c(=O)oc2cc(Cl)cnc21 | inactive | 
C[Si](Cn1cncn1)(c1ccc(F)cc1)c1ccc(F)cc1 | inactive | 
CC1(C(=O)Nc2ccc(O)c(Cl)c2Cl)CCCCC1 | inactive | 
CN(C)NC(=O)CCC(=O)O | inactive | 
CCCSP(=O)(OCC)SCCC | inactive | 
FC(F)C(F)(F)OCC(Cn1cncn1)c1ccc(Cl)cc1Cl (stereo not given) | inactive | 

SMILES | outcome | AC50
C#CC(C)(C)NC(=O)c1cc(Cl)cc(Cl)c1 | inactive | 
CC[C@H](C)[C@H]1O[C@]2(C=C[C@@H]1C)C[C@@H]1C[C@@H](C/C=C(\C)[C@@H](O[C@H]3C[C@H](OC)[C@@H](O[C@H]4C[C@H](OC)[C@@H](NC)[C@H](C)O4)[C@H](C)O3)[C@@H](C)/C=C/C=C3\CO[C@@H]4[C@H](O)C(C)=C[C@@H](C(=O)O1)[C@]34O)O2 |  | 16.8 µM (active)
C[N+]1(C)CCCCC1 | inactive | 
CCc1cccc(CC)c1N(COC)C(=O)CCl | inactive | 
CCOP(=S)(OCC)Oc1ccc([N+](=O)[O-])cc1 | inactive | 
CC(C)=CC1C(C(=O)OCN2C(=O)C3=C(CCCC3)C2=O)C1(C)C (stereo not given) | inactive | 
CCCCOC(=O)c1ccccc1C(=O)O | inactive | 
O=c1ccc(=O)[nH][nH]1 | inactive | 
O=[N+]([O-])c1cc(C(F)(F)F)c(Cl)c([N+](=O)[O-])c1Nc1ncc(C(F)(F)F)cc1Cl |  | 21.6 µM (active)
CCOC(=O)CC(SP(=O)(OC)OC)C(=O)OCC (stereo not given) | inactive | 
CN(C)[C@@H]1C(=O)C(C(N)=O)=C(O)[C@@]2(O)C(=O)C3=C(O)c4c(O)cccc4[C@@](C)(O)[C@H]3[C@H](O)[C@@H]12 | inactive | 
COP(=O)(NC(C)=O)SC (stereo not given) | inactive | 
CCNc1nc(Cl)nc(NC(C)(C)C#N)n1 | inactive | 
CCCSP(=O)(OCC)Oc1ccc(Br)cc1Cl (stereo not given) | inactive | 
CCOC(=O)COc1cc(-c2nn(C)c(OC(F)F)c2Cl)c(F)cc1Cl | inactive | 
C=C(C)[C@H]1Cc2c(ccc3c2O[C@@H]2COc4cc(OC)c(OC)cc4[C@@H]2C3=O)O1 | inactive | 
CC(C)[C@H](C(=O)O[C@H](C#N)c1cccc(Oc2ccccc2)c1)c1ccc(Cl)cc1 | inactive | 
CC(Oc1cccc(Cl)c1)C(=O)O (stereo not given) | inactive | 
CCC(=O)Nc1ccc(Cl)c(Cl)c1 | inactive | 
Cc1cc(C2CC2)nc(Nc2ccccc2)n1 | inactive | 
